# Laboratory results reported in the supplement of paper PMC8728848.
# About 410 targets per protein were measured; listed, in parts, are those with the strongest signals and a random draw of the rest.
# Columns and labels:
# Assay in all cases: glycan array binding signal (z-score within array); higher = stronger binding
# Details in all cases: glycan notation: IUPAC condensed, linker removed
# [1] = biological target: Glc(b1-6)Glc
# Summary of the method: (§1)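 From the Consortium for Functional Glycomics database, 3228 arrays were curated, keeping only those whose protein sequence was available. Binding is given as a within-array Z-score averaged across arrays sharing a protein sequence and across linkers. Negative Z-scores can be read as non-binding.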
# [2] = biological target: GlcA(b1-3)GlcNAc
# Summary of the method: as §1
# [3] = biological target: GlcA(b1-6)Gal
# Summary of the method: as §1
# [4] = biological target: GlcNAc(a1-4)Gal(b1-4)GlcNAc(b1-3)Gal(b1-4)GlcNAc
# Summary of the method: as §1
# [5] = biological target: GlcNAc(a1-6)Gal(b1-4)GlcNAc
# Summary of the method: as §1
# [6] = biological target: GlcNAc(b1-3)Gal(b1-4)GlcNAc(b1-2)Man(a1-3)[GlcNAc(b1-3)Gal(b1-4)GlcNAc(b1-2)Man(a1-6)]Man(b1-4)GlcNAc(b1-4)GlcNAc
# Summary of the method: as §1
# [7] = biological target: GlcNAc(b1-3)Gal(b1-4)GlcNAc(b1-3)Gal(b1-4)GlcNAc(b1-3)Gal(b1-4)GlcNAc(b1-2)[GlcNAc(b1-3)Gal(b1-4)GlcNAc(b1-3)Gal(b1-4)GlcNAc(b1-3)Gal(b1-4)GlcNAc(b1-6)]Man(a1-6)[GlcNAc(b1-3)Gal(b1-4)GlcNAc(b1-3)Gal(b1-4)GlcNAc(b1-3)Gal(b1-4)GlcNAc(b1-2)Man(a1-3)]Man(b1-4)GlcNAc(b1-4)[Fuc(a1-6)]GlcNAc
# Summary of the method: as §1
# [8] = biological target: GlcNAc(b1-3)Gal(b1-4)GlcNAc(b1-3)Gal(b1-4)GlcNAc(b1-3)Gal(b1-4)GlcNAc(b1-3)Gal(b1-4)GlcNAc(b1-2)[GlcNAc(b1-3)Gal(b1-4)GlcNAc(b1-3)Gal(b1-4)GlcNAc(b1-3)Gal(b1-4)GlcNAc(b1-3)Gal(b1-4)GlcNAc(b1-6)]Man(a1-6)[GlcNAc(b1-3)Gal(b1-4)GlcNAc(b1-3)Gal(b1-4)GlcNAc(b1-3)Gal(b1-4)GlcNAc(b1-3)Gal(b1-4)GlcNAc(b1-2)Man(a1-3)]Man(b1-4)GlcNAc(b1-4)[Fuc(a1-6)]GlcNAc
# Summary of the method: as §1
# [9] = biological target: GlcNAc(b1-3)Gal(b1-4)GlcNAc(b1-3)[GlcNAc(b1-3)Gal(b1-4)GlcNAc(b1-3)]GalNAc
# Summary of the method: as §1
# [10] = biological target: GlcNAc(b1-3)Gal(b1-4)GlcNAc(b1-6)[GlcNAc(b1-3)]Gal(b1-4)GlcNAc
# Summary of the method: as §1
# [11] = biological target: GlcNAc(b1-3)GalNAc
# Summary of the method: as §1
# [12] = biological target: GlcNAc(b1-6)GalNAc
# Summary of the method: as §1
# [13] = biological target: Kdn(a2-3)Gal(b1-3)GalNAc
# Summary of the method: as §1
# [14] = biological target: Man(a1-3)[Man(a1-6)]Man(a1-6)[Man(a1-3)]Man
# Summary of the method: as §1
# [15] = biological target: Man(a1-3)[Man(a1-6)]Man(a1-6)[Man(a1-3)]Man(b1-4)GlcNAc(b1-4)GlcNAc
# Summary of the method: as §1
# [16] = biological target: Man(a1-3)[Man(a1-6)]Man(b1-4)GlcNAc(b1-4)GlcNAc
# Summary of the method: as §1
# [17] = biological target: Neu5Ac(a2-3)Gal
# Summary of the method: as §1
# [18] = biological target: Neu5Ac(a2-3)Gal(b1-4)GlcNAc(b1-3)Gal(b1-4)GlcNAc(b1-3)[Neu5Ac(a2-3)Gal(b1-4)GlcNAc(b1-3)Gal(b1-4)GlcNAc(b1-6)]GalNAc
# Summary of the method: as §1
# [19] = biological target: Neu5Ac(a2-3)Gal(b1-4)GlcNAc(b1-3)Gal(b1-4)[Fuc(a1-3)]GlcNAc
# Summary of the method: as §1
# [20] = biological target: Neu5Ac(a2-3)Gal(b1-4)[Fuc(a1-3)]GlcNAc(b1-3)GalNAc
# Summary of the method: as §1
# [21] = biological target: Neu5Ac(a2-3)GalNAc(b1-4)GlcNAc
# Summary of the method: as §1
# [22] = biological target: Neu5Ac(a2-6)Gal(b1-4)GlcNAc(b1-2)Man
# Summary of the method: as §1
# [23] = biological target: Neu5Ac(a2-6)Gal(b1-4)GlcNAc(b1-2)Man(a1-6)[Gal(b1-4)GlcNAc(b1-2)Man(a1-3)]Man(b1-4)GlcNAc(b1-4)GlcNAc
# Summary of the method: as §1
# [24] = biological target: Neu5Ac(a2-6)Gal(b1-4)GlcNAc(b1-2)Man(a1-6)[GlcNAc(b1-2)Man(a1-3)]Man(b1-4)GlcNAc(b1-4)GlcNAc
# Summary of the method: as §1
# [25] = biological target: Neu5Ac(a2-6)Gal(b1-4)GlcNAc(b1-3)Gal(b1-4)GlcNAc(b1-2)Man(a1-3)[Neu5Ac(a2-6)Gal(b1-4)GlcNAc(b1-3)Gal(b1-4)GlcNAc(b1-2)Man(a1-6)]GalNAc
# Summary of the method: as §1
# [26] = biological target: Neu5Ac(a2-6)Gal(b1-4)GlcNAc(b1-3)Gal(b1-4)GlcNAc(b1-3)[Neu5Ac(a2-6)Gal(b1-4)GlcNAc(b1-3)Gal(b1-4)GlcNAc(b1-6)]GalNAc
# Summary of the method: as §1
# [27] = biological target: Neu5Ac(a2-6)Gal(b1-4)GlcNAc(b1-6)[Gal(b1-3)GlcNAc(b1-3)]Gal(b1-4)Glc
# Summary of the method: as §1
# [28] = biological target: Neu5Gc(a2-3)Gal(b1-3)GlcNAc
# Summary of the method: as §1
# [29] = biological target: Neu5Gc(a2-8)Neu5Gc(a2-3)Gal(b1-4)GlcNAc
# Summary of the method: as §1
binder,measurement,setting,value
HFR-3 (Triticum aestivum) (protein) MKGLLLCALALAFAAVTTHAQLQSCPTRCGKQADGMECPNNLCCSKDGYCGLGVDYCSAGAGCQSGACYDNKICGAQANGTLCRNNHCCSSGGRCGYGREYCSNGCQGGPCWADLKCGHLDNGKLCPNNLCCSQYGYCGLGPEFCGTGCQNGACSTDKPCGNKANGAPCTNNYCCSQYGSCGLGKDYCGTGCQNGACN,glycan array binding signal (z-score),[1],-0.1
same,glycan array binding signal (z-score),[2],0.799
same,glycan array binding signal (z-score),[3],-0.641
same,glycan array binding signal (z-score),[4],0.598
same,glycan array binding signal (z-score),[5],-0.582
same,glycan array binding signal (z-score),[6],0.65
same,glycan array binding signal (z-score),[7],2.43
same,glycan array binding signal (z-score),[8],1.15
same,glycan array binding signal (z-score),[9],0.04
same,glycan array binding signal (z-score),[10],-1.09
same,glycan array binding signal (z-score),[11],2.18
same,glycan array binding signal (z-score),[12],-0.591
same,glycan array binding signal (z-score),[13],2.75
same,glycan array binding signal (z-score),[14],2.17
same,glycan array binding signal (z-score),[15],3.89
same,glycan array binding signal (z-score),[16],0.828
same,glycan array binding signal (z-score),[17],-0.367
same,glycan array binding signal (z-score),[18],0.555
same,glycan array binding signal (z-score),[19],-0.597
same,glycan array binding signal (z-score),[20],-0.052
same,glycan array binding signal (z-score),[21],1.18
same,glycan array binding signal (z-score),[22],0.755
same,glycan array binding signal (z-score),[23],-0.801
same,glycan array binding signal (z-score),[24],-0.077
same,glycan array binding signal (z-score),[25],0.189
same,glycan array binding signal (z-score),[26],0.943
same,glycan array binding signal (z-score),[27],-0.251
same,glycan array binding signal (z-score),[28],-0.969
same,glycan array binding signal (z-score),[29],-0.961
